In the library only some 3% were active in any assay of this set; here they are far more common.
SKOV3 invasion – Primary qHTS assay for Inhibitors of ovarian cancer metastasis using an organotypic tumor microenvironment (TME) model; SKOV3ip1-GFP adhesion/invasion on 3D omental model, fluorescence; Potency, µM (series often up to 45.8 µM), for inactives: at the top dose activity change, negative = inhibition, most hits filed as inhibitors; 0.1% of 46,000 active;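 further: plate controls were DMSO wells for no effect and tomatine positive control wells for full effect; nearly all actives have a fitted effect of over 65% in size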
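A 3D layer of primary human omental fibroblasts, mesothelial cells, fibronectin and collagen I, grown 48 hr, received SKOV3ip1-GFP cells in serum-free medium plus compounds at 0.36-46 umol/L. After 2 hr RT and 16 hr 37 C, fixed adherent GFP cells were counted; normalized to DMSO and tomatine.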
mTORC1 inh – Acumen qHTS Assay for Inhibitors of the mTORC1 Signaling Pathway in MEF (Tsc2-/-, p53-/-) Cells: Sytravon. Tsc2-/- p53-/- MEF, phospho-rpS6 immunofluorescence/PI, 24 h. 0.78% of 44,000 active. Potency, µM (doses to about 38.3 µM), without a hit: at the highest dose activity change, negative = inhibition, hits mostly inhibitors. AID 493208, 2011;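 further: plate controls were DMSO for no effect and rapamycin for full effect; nearly all actives have a fitted effect of over 50% in size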
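Readout is phospho-S6 Alexa 488 signal normalized to PI per well, reported as % active cells with thresholds set from rapamycin (7.5 nM) and DMSO controls. Cells: Tsc2-/-, p53-/- MEFs, 24 hrs compound at 37 C; PI cell number serves as viability.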
p53null 32C kill – qHTS Screen for Compounds that Selectively Target Cancer Cells with p53 Mutations: Cytotoxicity of p53 Null Cells at the Permissive Temperature; Potency, µM (highest dose often 46.1 µM), inactives show at the top dose activity change, negative = cytotoxicity, most hits filed as cytotoxic; H1299-neo p53 null cells, ATP luminescence, 24 h, 32C; AID 903, 2007; 0.62% of 55,000 active;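 further: 0% = DMSO only and -100% = full killing by 100 µM tamoxifen; nearly all actives have a fitted effect of over 55% in size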
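H1299-neo, 600 cells/well; overnight 37C; cpd up to 46 uM, 24 h at 32C; ATPlite luminescence after 20 min RT; normalized to DMSO (0%) and tamoxifen 100 uM (100% kill); Hill-fit AC50.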
p53null 39C tox – qHTS Screen for Compounds that Selectively Target Cancer Cells with p53 Mutations: Cytotoxicity of p53 Null Cells at the Nonpermissive Temperature; Potency, µM (top dose mostly 46.1 µM), for the others: at the top dose activity, negative = cell killing, most hits filed as cytotoxic; AID 904, 2007; 0.97% of 55,000 active; H1299 p53-null (neo) cells, 39C, ATPlite viability, 24 h;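 further: 0% = DMSO only and -100% = full killing by 100 µM tamoxifen; nearly all actives have a fitted effect of over 50% in size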
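H1299 lung cancer cells, p53-null (H1299-neo) or expressing p53 A138V (H1299-p53A138V), were plated overnight at 37C, then exposed to compounds at up to 46 uM for 24 hr at 39C. Viability was read by ATP-based luminescence.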
PMP22 txn – Cell-based coincidence reporter assay to measure PMP22 gene transcription in S16 Pmp22-F2sN cells - Primary screen; S16 Pmp22-F2sN Schwann cells, FLuc/NLuc coincidence luminescence, 24 h; Potency, µM (titrated, usually from 57.5 µM), for the others: at the highest dose activity change, negative = inhibition, actives largely listed as inhibitors; 2% of 43,000 active; AID 1508649, 2021; active means clear falling dose curves in both reporters; inconclusive means both reporters move, but less clearly or upward; inactive means either reporter flat; the % is the NLuc reporter signal
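S16 Schwann cells carrying FLuc/NLuc coincidence reporter in the Pmp22 3' UTR treated with compound 24 h at 37C; FLuc then NLuc luminescence read sequentially by dual-luciferase reagents.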
S16 viability – Cell viability qHTS assay in S16 Pmp22-F2sN cells. S16 Pmp22-F2sN Schwann cells (luciferase reporters placed in the Pmp22 gene) viability, CellTiter-Glo, 24 h. Potency, µM (top dose mostly 57.5 µM), without a hit: at the highest dose activity change, negative = cytotoxicity, hits mostly cytotoxic. 0.48% of 43,000 active; further: nearly all actives have a fitted effect of over 65% in size
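Rat S16 Schwann reporter line, 24 h treatment with library compounds delivered at 23 nL per well. Cell viability by CellTiter-Glo luminescence.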
The depositor's hits bear a star; i = inactive; ? = inconclusive; . = not tested or not shown. Unless noted, the call rests on the fitted dose curve; in most records, active means well fitted curve in the direction sought with a large enough effect; inconclusive means small, poorly fitted or top-dose-only effect, or another doubt; inactive means no such curve, though single readings can be large; an effect the other way counts as inactive or inconclusive. Unless noted, on the % scale 0 is the no-effect control and ±100 the full control effect; potency means the concentration at half of the fitted maximal effect.

SMILES	SKOV3 invasion	mTORC1 inh	p53null 32C kill	p53null 39C tox	PMP22 txn	S16 viability
Cc1ccc(O)c(NC(=O)c2cc(-c3ccccc3O)no2)c1	-2%	?	-3%	-2%	-21%	-1%
Oc1ccc(C2CCN(c3ccnc4ccccc34)CC2)cc1O	19%	.	.	.	.	.
Cc1nn2c(=O)cc(COC(=O)c3cccc(NC(=O)c4ccc(C(C)(C)C)cc4)c3)nc2s1	3%	0%	3.2µM*	1.3µM*	-8%	8%
COc1ccc2oc(=Nc3ccccc3)c(-c3nc4ccccc4[nH]3)cc2c1	.	.	11µM*	.	.	.
Cc1ccc(N(CC(C)C)S(=O)(=O)c2nnc(NC(=O)c3ccco3)s2)cc1	i	6%	9%	-10%	-17%	-1%
COc1ccc(-c2csc3ncnc(Nc4ccc(OC)cc4OC)c23)cc1	-20%	0%	2%	20%	?	-21%
CNc1nnc(-c2ccc(N(C)C)cc2)s1	.	.	8.9µM*	7.9µM*	.	.
CN1c2cc(Cl)ccc2-c2nc(SCC(=O)Nc3ccc(F)cc3F)ncc2S1(=O)=O	-7%	-7%	-8%	?	?	25µM*
COc1cccc(-n2c(=O)[nH]cc(C(=O)Nc3ccc4c(c3)OCCO4)c2=O)c1	.	.	18%	21%	.	.
CCS(=O)(=O)c1ncc(Cl)c(C(=O)N2CCN(c3cccc(Cl)c3)CC2)n1	i	2.6µM*	?	3.2µM*	?	4.5µM*
O=C(Nc1ncc(-c2cc(C(F)F)nn2-c2c(Cl)cccc2Cl)s1)C1CC1	45%	.	.	.	.	.
NC(=O)c1nn2c(C(F)(F)F)cc(-c3ccc(Br)cc3)nc2c1Cl	-3%	-2%	-7%	12%	-19%	28µM*
OC[C@H]1O[C@@H](Oc2ccc(O)cc2)[C@H](O)[C@@H](O)[C@H]1O	11%	.	.	.	.	.
O=C(NC1CCCCC1)/C(=C/c1ccc(Cl)cc1)NC(=O)c1ccccc1	-14%	15µM*	6%	22%	?	?
c1cc(OCCN2CCCCC2)cc(-c2n[nH]c3ccc(-c4ncn[nH]4)cc23)c1	30%	.	.	.	.	.
COc1ccc(CNC(=O)C2CCN(c3nc4ccc(C)cc4[nH]3)CC2)cc1	-5%	13µM*	4%	-5%	-2%	0%
Cc1csc2nc(-c3cccc(NC(=O)c4ccccc4F)c3)cn12	i	1%	?	11µM*	?	?
Cc1ccc2nc(-c3ccc(NC(=O)CN4C(=O)c5ccccc5C4=O)cc3)sc2c1	.	.	22µM*	.	.	.
CCOc1cccc(-c2nc3ccccc3c(=O)o2)c1	i	-5%	13µM*	?	-37%	-22%
COc1ccc(C(=O)Nc2cccc(-c3cn4ccsc4n3)c2)cc1OC	i	?	?	13µM*	?	-1%

Bioassay records (PubChem)
